The results in this text go back to PubChem BioAssay (NCI).

Test systems include HCT-15 colon; HT29 colon; SNB-75 CNS; SNB-19 CNS; U251 CNS; PC-3 prostate; SK-MEL-5 melanoma; UACC-62 melanoma; LOX IMVI melanoma; SK-MEL-28 melanoma; SK-MEL-2 melanoma; EKVX NSCLC; SN12C renal; TK-10 renal; ACHN renal; CAKI-1 renal; A498 renal; CCRF-CEM leukemia; MOLT-4 leukemia; UO-31 renal.
Test in all cases: NCI-60 one-dose screen, 48 h (100 = growth as untreated, 0 = no growth, -100 = all killed)
Settings in all cases: 10 µM unless noted

The panel holds about 83,000 compounds, 20% with a hit somewhere; the sample as a whole holds those more often.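 Cells were grown in 96-well plates and exposed to the test compound at a single concentration for 48 hours; results are reported as percent growth, with values below 10 considered active.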 Unmarked numbers belong to inactive results. Activity calls are given as the source filed them.

`O=C(CN1CCN(c2cc3c(cc2F)c(=O)c(C(=O)O)cn3C2CC2)CC1)Nc1nc(-c2ccccc2)cs1`: the growth in the assay with HCT-15 colon is 82.4%; in the assay with HT29 colon, 72.7%; with SNB-75 CNS, 69.6%; in the assay on SNB-19 CNS, 86.8%; in the assay on U251 CNS, 43.8%; in the assay on PC-3 prostate it was 64.7%. Besides, the growth in the assay on SK-MEL-5 melanoma was 78.9%; with UACC-62 melanoma, 78.8%; with LOX IMVI melanoma it was 36.5%; with SK-MEL-28 melanoma it was 87.5%; in the assay on SK-MEL-2 melanoma, 94.6%; with EKVX NSCLC it was 91.4%. Also, the growth in the assay on SN12C renal is 71.2%; in the assay with TK-10 renal, 82.9%; in the assay on ACHN renal, 89.5%; in the assay on CAKI-1 renal it was 93.8%; in the assay on A498 renal it was 65.2%; with CCRF-CEM leukemia it was 79.1%. Further, in the assay with MOLT-4 leukemia, the growth is 89%.

For `C=C1CCC2C3(C)COC(c4ccccc4Br)OC3CCC2(C)C1C/C=C1/C(=O)OCC1OC(C)=O` (stereo not drawn), the growth in the assay on HCT-15 colon is -36.2% (active); in the assay on HT29 colon it was -46.2% (active); in the assay on SNB-75 CNS, -25.3% (active); in the assay with SNB-19 CNS, 102%; in the assay with U251 CNS it was -95.9% (active); in the assay with PC-3 prostate, -17.1% (active). Besides, the growth is -57.1% (active) in the assay on SK-MEL-5 melanoma; -18.4% (active) in the assay on UACC-62 melanoma; -92% (active) in the assay on LOX IMVI melanoma; -52.9% (active) in the assay on SK-MEL-28 melanoma; -37.4% (active) in the assay on SK-MEL-2 melanoma; -3.86% (active) in the assay with EKVX NSCLC. Besides, the growth is -43.7% (active) in the assay with SN12C renal; 26% with UO-31 renal; -48.5% (active) in the assay with TK-10 renal; -80.2% (active) in the assay on ACHN renal; -32.4% (active) with CAKI-1 renal; 42.8% in the assay with A498 renal. Further, in the assay on MOLT-4 leukemia, the growth is -45.5% (active).

As to `O=C(/C=C/c1ccc(Cl)cc1)/C=C/c1cc2ccccc2[nH]c1=O`, the growth in the assay with HCT-15 colon is 69%; with HT29 colon, -0.317% (active); in the assay on SNB-75 CNS, 68.8%; in the assay on SNB-19 CNS, 83.4%; with U251 CNS, 11.7%; in the assay with PC-3 prostate, 48.8%. Further, the growth is 75.2% in the assay with SK-MEL-5 melanoma; 52.9% with UACC-62 melanoma; -44.5% (active) in the assay on LOX IMVI melanoma; 76.1% with SK-MEL-28 melanoma; 98.2% with SK-MEL-2 melanoma; 62.8% in the assay with SN12C renal. The growth with UO-31 renal was 63.9%; in the assay with TK-10 renal it was 119%; with ACHN renal, 74%; in the assay with CAKI-1 renal it was 108%; in the assay on A498 renal, 94.7%; with CCRF-CEM leukemia it was 2.35% (active). Besides, the growth in the assay on MOLT-4 leukemia was 15.7%.

Regarding `C=C1CCC2C3(C)COC(c4ccc(SC)cc4)OC3CCC2(C)C1C/C=C1/C(=O)OCC1O` (stereo not drawn), the growth in the assay with HCT-15 colon was 68.7%; in the assay on HT29 colon, 34.4%; with SNB-75 CNS, 73%; in the assay with SNB-19 CNS, 109%; in the assay on U251 CNS, 60.7%; in the assay with PC-3 prostate, 57.6%. For the same compound, the growth in the assay with SK-MEL-5 melanoma is 65.3%; with UACC-62 melanoma, 66.3%; in the assay with LOX IMVI melanoma, 23.3%; with SK-MEL-28 melanoma it was 104%; with SK-MEL-2 melanoma, 64.8%; in the assay on EKVX NSCLC it was 56.1%. Moreover, the growth is 65.6% in the assay on SN12C renal; 101% in the assay on TK-10 renal; 74.2% in the assay with ACHN renal; 75.3% in the assay with CAKI-1 renal; 96.7% in the assay on A498 renal; 2.76% (active) in the assay on CCRF-CEM leukemia. Also, in the assay with MOLT-4 leukemia, the growth was 5.06% (active).

Regarding `COc1ccc(C(=O)/C=C/c2cc3ccccc3[nH]c2=O)cc1`, the growth is 46.4% in the assay with HCT-15 colon; 6.09% (active) with HT29 colon; 2% (active) in the assay on SNB-75 CNS; 70.5% with SNB-19 CNS; 31.7% in the assay with U251 CNS; 32.3% in the assay on PC-3 prostate. Moreover, the growth was 72.5% in the assay with SK-MEL-5 melanoma; 67.7% with UACC-62 melanoma; 10.2% in the assay with LOX IMVI melanoma; 88.2% in the assay on SK-MEL-28 melanoma; 55.1% in the assay with SK-MEL-2 melanoma; 79% with EKVX NSCLC. For the same compound, the growth with SN12C renal was 45%; in the assay with UO-31 renal, 24.9%; in the assay with TK-10 renal, 24.7%; in the assay with ACHN renal, 57.9%; with CAKI-1 renal, 42.8%; with A498 renal, 47.4%. Besides, the growth in the assay with CCRF-CEM leukemia is 19.5%; in the assay with MOLT-4 leukemia, 32.5%.

As for `O=C(COCc1c(-c2ccccc2)no[n+]1[O-])Nc1ccc(C(=O)/C=C/c2ccc3c(c2)OCO3)cc1`, the growth in the assay on HCT-15 colon is 104%; with HT29 colon, 132%; in the assay on SNB-75 CNS, 120%; in the assay with SNB-19 CNS it was 97.3%; with U251 CNS, 107%; in the assay with PC-3 prostate it was 76.3%. Also, the growth in the assay on SK-MEL-5 melanoma is 94.4%; in the assay with UACC-62 melanoma, 97.5%; with LOX IMVI melanoma it was 68.3%; in the assay with SK-MEL-28 melanoma it was 112%; in the assay with SK-MEL-2 melanoma, 134%; in the assay on EKVX NSCLC, 108%. The growth was 102% in the assay with SN12C renal; 87.4% in the assay with UO-31 renal; 94.6% in the assay on ACHN renal; 91.7% in the assay with CAKI-1 renal; 111% in the assay with A498 renal; 82.4% in the assay with CCRF-CEM leukemia. Moreover, in the assay on MOLT-4 leukemia, the growth was 77.2%.

With `C=C1CCC2C3(C)COC(C)(C)OC3CCC2(C)C1C/C=C1/C(=O)OCC1OC(C)=O` (stereo not drawn), the growth in the assay with HCT-15 colon was 33.8%; in the assay with HT29 colon, 18.4%; in the assay with SNB-75 CNS, 58%; in the assay with SNB-19 CNS, 110%; in the assay on U251 CNS, 36.7%; in the assay on PC-3 prostate, 56.4%. The growth in the assay on SK-MEL-5 melanoma was 56.9%; with UACC-62 melanoma it was 41.9%; in the assay with LOX IMVI melanoma, 8.63% (active); in the assay on SK-MEL-28 melanoma it was 69.6%; in the assay with SK-MEL-2 melanoma, 49.2%; in the assay with EKVX NSCLC, 53.5%. The growth is 33% in the assay on SN12C renal; 64.6% with UO-31 renal; 68.7% in the assay on TK-10 renal; 24.3% in the assay with ACHN renal; 19.3% in the assay with CAKI-1 renal; 116% with A498 renal. The growth in the assay with MOLT-4 leukemia was -16.8% (active).

Turning to `COC(=O)[C@@H]1CC[C@]2(C)[C@H](CC[C@@H]3O[C@@]32C)[C@@]1(C)CC(=O)c1ccoc1`, the growth with HCT-15 colon is 103%; with HT29 colon, 93.2%; with SNB-75 CNS, 114%; in the assay on SNB-19 CNS, 91.1%; in the assay on U251 CNS it was 91.8%; with PC-3 prostate it was 86%. Besides, the growth was 97.4% in the assay with SK-MEL-5 melanoma; 89.5% in the assay on UACC-62 melanoma; 98.6% in the assay with LOX IMVI melanoma; 104% with SK-MEL-28 melanoma; 78.2% with SK-MEL-2 melanoma; 92.7% in the assay with SN12C renal. Besides, the growth in the assay on UO-31 renal is 97%; with TK-10 renal, 84%; in the assay on ACHN renal, 105%; in the assay on CAKI-1 renal, 106%; in the assay with A498 renal, 88.6%; with CCRF-CEM leukemia, 102%. In addition, in the assay with MOLT-4 leukemia, the growth is 94.8%.
